# Experimental data as given in PubChem BioAssay AID2125 (NMMLSC, 2009).
# Unmarked numbers belong to inactive results.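 Rule for the calls: active = combined score above 50, rising as EC50 falls below 10 µM and growth at top dose drops; inactive = the rest.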 Peptide text beside a SMILES is read from it. * marks the point of attachment. Cbz = O=C(OCc1ccccc1)*
# Test system: YE3959
# Experiment: yeast strain panel proliferation effects – secondary panel, OD600, 26S proteasome disassembly project, profiling panel (AID 2125)
# Settings: S. cerevisiae strain panel, growth OD600, 6-8 h, at 100 µM, stronger effect = lower value
row,SMILES,percent response (growth)
1,CC(C)C[C@@H](C=O)NC(=O)[C@H](CC(C)C)NC(=O)[C@H](CC(C)C)NC(=O)OCc1ccccc1 (Cbz-Leu-Leu-Leu-aldehyde),52.8%
2,CC(=O)N1C(=O)C(=C2C=C(C)OC(C)=C2)c2ccccc21,60.8%
